Potency and affinity values are given separately. Calls of active or inactive are those of the source. No rule for the calls is given here.
assay: HEK293 cell cytotoxicity, dose response, cytotoxicity control, plate reader, cherry-picked samples (AID 743446); settings: stronger effect = lower value; at 26 µM unless noted

SMILES | max activity
Cc1cc(-c2nc3cc(F)ccc3s2)ccc1N | 28.1% [at 1.6 µM] (inactive)
COc1cc(SC)ccc1C(=O)Nc1ccc(Cl)cn1 | 19.7% [at 3 µM] (inactive)
Cn1cnc(S(=O)(=O)N2C[C@@H](O)COC[C@H]3O[C@H](CC(=O)NC4CCCC4)CC[C@@H]32)c1 | 13.5% [at 0.38 µM] (inactive)
Cc1cccn2c(CNCC3(c4ccccc4)CCCC3)c(C(=O)N3CCOCC3)nc12 | 13.8% [at 3 µM] (inactive)
CC(C)(C)NC(=O)c1cccc(NC(=O)c2ccc3c(c2)C(=O)N(C(C)(C)C)C3=O)c1 | 27.3% [at 0.195 µM] (inactive)
CN(C)S(=O)(=O)c1cccc(NC(=O)COc2ccccc2C(=O)Nc2ccccc2)c1 | -34.1% (inactive)
C[C@H](CO)N1C[C@H](C)[C@H](CN(C)C(=O)Cc2ccccc2)OCCCC[C@H](C)Oc2ccc(NC(=O)Nc3ccc(C(F)(F)F)cc3)cc2C1=O | 12.5% [at 3 µM] (inactive)
CC(=O)c1c(C)[nH]c(C(=O)CN2C(=O)NC(C)(c3ccc(C)cc3)C2=O)c1C (stereo not drawn) | 39.5% (inactive)
CC(C)NC(=O)Nc1ccc2c(c1)C(=O)N([C@H](C)CO)C[C@@H](C)[C@H](CN(C)S(C)(=O)=O)OCCCC[C@H](C)O2 | 43.1% (inactive)
C[C@H](CO)N1C[C@H](C)[C@H](CN(C)S(=O)(=O)c2ccc(C(F)(F)F)cc2)OCc2ccccc2-c2c(n(C)c3ccccc23)C1=O | -10.7% [at 1.6 µM] (inactive)
c1ccc(COc2cccc(-c3cc4nc(NCCCn5ccnc5)ccn4n3)c2)cc1 | 48.7% [at 0.195 µM] (inactive)
COc1cccc(-c2cc(C(=O)Nc3cccc(O)c3)no2)c1 | -7.14% (inactive)
COc1ccc(CC(=O)Nc2cccc(-c3nnc(-c4cccc(C)c4)o3)c2)cc1OC | -27% (inactive)
C=CCNc1nc(-c2cc3ccccc3o2)cs1 | -11.4% [at 0.8 µM] (inactive)
O=C(C[C@H]1C=C[C@@H](NC(=O)C2CCC2)[C@H](CO)O1)NCCCN1CCOCC1 | -15.9% [at 1.6 µM] (inactive)
COc1ccc2sc(NC(=O)c3ccco3)nc2c1 | 18.6% [at 0.05 µM] (inactive)
O=S1(=O)CCOC[C@H](CC2CCCCC2)N1Cc1ccccc1F | -17.9% [at 0.1 µM] (inactive)

SMILES | max activity
C[C@H](CO)N1C[C@H](C)[C@H](CN(C)C(=O)Nc2cccc3ccccc23)OCCCC[C@H](C)Oc2ccc(NC(=O)c3ccccc3)cc2C1=O | 31.2% [at 12 µM] (inactive)
Cc1ccc(NC(=O)c2sc3ccccc3c2Cl)nc1 | 24.8% [at 12 µM] (inactive)
O=C(NCc1ccc(F)cc1)c1cc(C2CCCCN2S(=O)(=O)c2cccs2)on1 (stereo not drawn) | 15.1% [at 0.38 µM] (inactive)
Cc1ccc(NC(=O)c2ccc3c(c2)OCCO3)cc1C | 32.4% [at 0.38 µM] (inactive)
C[C@H]1CN([C@@H](C)CO)C(=O)c2cc(C#CCc3ccccc3)cnc2O[C@H]1CN(C)Cc1ccccc1 | 13.9% [at 3 µM] (inactive)
Cc1ccccc1C(=O)Nc1nnc(-c2ccco2)s1 | -13.7% [at 12 µM] (inactive)
c1ccc(-n2nnc3c(N4CCOCC4)ncnc32)cc1 | 32.3% [at 0.8 µM] (inactive)
C[C@@H]1CN([C@@H](C)CO)C(=O)c2cccc(NC(=O)Nc3ccc(C(F)(F)F)cc3)c2O[C@H]1CN(C)C(=O)Nc1cccc2ccccc12 | 14.8% [at 6 µM] (inactive)
C=CCN1CCN(C(=O)CCCc2ccccc2)CC1 | 69.3% [at 12 µM] (inactive)
Cc1ccc2nc(CSc3nc(C)ccc3C#N)[nH]c2c1 | -29.6% [at 1.6 µM] (inactive)
COc1ccc(C(=O)Nc2ccc3ccccc3n2)c(OC)c1OC | -6.81% [at 0.1 µM] (inactive)
CCc1nnc(NC(=O)CSc2nnc3ncccn23)s1 | 33.7% (inactive)
Cc1ccc(NC(=O)c2cnn(-c3ccccc3)c2C)cc1C | 11.5% [at 0.05 µM] (inactive)
COc1ccc(S(=O)(=O)N2CCN(C(=O)c3ccc(C)o3)CC2)cc1 | 29.4% [at 0.195 µM] (inactive)
CC(=O)c1ccc(NC(=O)c2noc3c2CCC3)cc1 | 12.6% [at 0.1 µM] (inactive)
C[C@H](CO)N1C[C@H](C)[C@H](CN(C)C(=O)Nc2ccccc2)OCCCC[C@H](C)Oc2ccc(NC(=O)C3CCCCC3)cc2C1=O | 9.5% [at 3 µM] (inactive)
